From PubChem BioAssay (NCI)
Compounds without any hit were thinned out: in the full panel of roughly 83,000, 20% have a hit.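 96-well plates, one dose, 48 hours. Percent growth reported; active if below 10.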 Calls of active or inactive are those of the source.

Tests used:
Assay in all cases: NCI-60 one-dose screen, 48 h (100 = growth as untreated, 0 = no growth, -100 = all killed)
Conditions in all cases: 10 µM unless noted
[1] = tested on: T-47D breast
[2] = tested on: BT-549 breast
[3] = tested on: MDA-MB-435 melanoma
[4] = tested on: SW-620 colon
[5] = tested on: MCF7 breast
[6] = tested on: HCT-116 colon
[7] = tested on: HCC-2998 colon
[8] = tested on: KM12 colon

Measured: growth

CCNC(=O)N1CCc2cc(OC)c(OCCc3ccc(OC)c(N)c3)cc2C1c1cc(C)c(C)cc1C (stereo not drawn)
inactive: [1] 52.6% | [2] 25.6% | [3] 17.2% | [4] 15.7% | [5] 22.7% | [6] 17.3% | [7] 49.2% | [8] 33.8%

Cc1ccc(NC(=O)CNc2cc(C(N)=O)cc(F)c2C)c(Cl)c1
inactive: [1] 104% | [2] 102% | [3] 97.4% | [4] 96.8% | [5] 87.2% | [6] 96.3% | [7] 122% | [8] 99.1%

COc1cc(Cn2cc3c(c2)-c2onc(CN4CCCC4)c2CC3)cc(OC)c1OC
inactive: [1] 76.1% | [2] 93.2% | [3] 96.4% | [4] 104% | [5] 80.6% | [6] 95.9% | [7] 106% | [8] 90.3%

CC(=O)C1=C(C)NC(NN)=NC1c1cccc(Cl)c1 (stereo not drawn)
inactive: [1] 101% | [2] 119% | [3] 103% | [4] 108% | [5] 92.3% | [6] 105% | [7] 127% | [8] 102%

COc1cc(/C=N/NC(=O)c2cn(C3CC3)c3c(OC)c(N4CC5CCCNC5C4)c(F)cc3c2=O)ccc1O (stereo not drawn)
inactive: [2] 107% | [3] 95.3% | [7] 14.8% | [8] 69.2%
active: [1] -30.4% | [4] 0.437% | [5] -27.7% | [6] -59.1%

COc1ccc(COc2ccc(/C=C3\C(=O)Nc4ccccc43)cc2OC)cc1
inactive: [1] 113% | [2] 92.1% | [3] 106% | [4] 99.1% | [5] 94% | [6] 108% | [7] 102% | [8] 104%

COc1ccc(-n2c(SCc3n[nH]c(=S)o3)nc3ccc(Cl)cc3c2=O)cc1
inactive: [1] 97.6% | [2] 115% | [3] 94.8% | [4] 97.8% | [5] 90.6% | [6] 104% | [7] 101% | [8] 98.6%

COC(=O)c1ccc(NC2=C/C(=N/S(=O)(=O)c3ccc(C(=O)O)cc3)c3ccccc3C2=O)cc1
inactive: [2] 84.2% | [7] 105% | [8] 51.1%
active: [1] 4.9% | [3] -93.1% | [4] -30% | [5] -58.2% | [6] 5.32%

COc1cc(Cn2cc3c(c2)-c2onc(CN4CCOCC4)c2CC3)cc(OC)c1OC
inactive: [1] 79.3% | [2] 96.7% | [3] 101% | [4] 112% | [5] 89% | [6] 104% | [7] 105% | [8] 101%

Cc1cccc2c3c(sc12)C(c1ccc(F)cc1)C(C#N)=C(/N=C/c1ccc(Cl)cc1)O3 (stereo not drawn)
inactive: [1] 56.7% | [4] 19.6% | [5] 14.1% | [8] 15.7%
active: [2] -26.5% | [3] -12.4% | [6] 2.26% | [7] 5.44%

Cc1ccc2c(c1)C13C(=C2Br)CCCN1C(=O)c1ccccc13 (stereo not drawn)
inactive: [1] 86.8% | [2] 104% | [3] 54.8% | [4] 93.7% | [5] 74.3% | [6] 96.5% | [7] 113% | [8] 91.5%

CCc1cccc(NC(=O)CNc2cc(S(=O)(=O)N(C)C)cc(C)c2C)c1
inactive: [1] 88.8% | [2] 97.3% | [3] 92.4% | [4] 97.6% | [5] 91.7% | [6] 91.3% | [7] 123% | [8] 98.9%

CC(=O)c1ccc(Nc2nc(SCC(C)C)nc(-c3ccccc3)c2C#N)cc1
inactive: [1] 94.5% | [2] 92% | [3] 106% | [4] 117% | [5] 100% | [6] 83.7% | [7] 105% | [8] 112%

COc1cc(-c2ccc3ncnc(NCc4ccccc4)c3c2)cnc1OC
inactive: [2] 57.2% | [3] 77.1% | [4] 74.6% | [5] 27% | [6] 78.1% | [7] 73.2% | [8] 95.2%
active: [1] 2.37%

C=CCn1c(-c2nc3ccc(C(=C(C#N)C#N)c4ccccc4)cc3[nH]2)cc2cc(Br)ccc21
inactive: [1] 43% | [2] 71.3% | [3] 75.2% | [4] 61.2% | [6] 27.4% | [7] 61.2% | [8] 34.1%
active: [5] 0.939%

Cn1cc(-c2nc(N)nnc2-c2c[nH]c3ccc(Br)cc23)c2cc(Br)ccc21
inactive: [1] 32.2% | [2] 48.8% | [3] 11.6% | [4] 29.2% | [5] 30.6% | [6] 17.6% | [7] 81.9% | [8] 27.6%

CN1CCN(Cc2ccc(NC(=O)c3cncc(C#Cc4cnn5cccnc45)c3)cc2C(F)(F)F)CC1
inactive: [1] 54.2% | [2] 47.1% | [7] 12.7%
active: [3] 3.16% | [4] 0.2% | [5] -2.5% | [6] 4.34% | [8] 2.87%

O=C1[C@H]2Cc3c([nH]c4ccccc34)[C@@H](c3ccc(Cl)cc3)N2C(=O)CN1C1CCN(Cc2ccccc2)CC1
inactive: [1] 55.9% | [2] 83.9% | [3] 43.8% | [4] 62.5% | [5] 12.6% | [6] 33% | [7] 40.3% | [8] 47.7%

N/C(=N\C(N)=N\c1nc2ccccc2s1)c1ccc(C(F)(F)F)cc1
inactive: [1] 69% | [2] 101% | [3] 93% | [4] 106% | [5] 77.9% | [6] 56.4% | [7] 94% | [8] 61.6%

CCO/C=N/C1=C(C#N)C(c2ccc(F)cc2)c2sc3c(C)cccc3c2O1 (stereo not drawn)
inactive: [1] 62.1% | [2] 20% | [4] 19.6% | [5] 14.6% | [7] 18.7%
active: [3] -31.2% | [6] 6.05% | [8] 8.6%

COc1cc(/C=C/C(=O)c2ccc(NC(=O)CSc3nnc(-c4ccc(-c5nc6ccc(Cl)cc6[nH]5)cc4)o3)cc2)cc(OC)c1OC
inactive: [1] 106% | [2] 85.6% | [3] 24.1% | [4] 87.4% | [5] 91.8% | [6] 90.5% | [7] 96.3% | [8] 80.6%

CC1=N[C@@H]2CN(C(=O)OC(C)(C)C)C[C@@H]2n2c1cc1ccccc1c2=O
inactive: [1] 98.8% | [2] 144% | [3] 108% | [4] 107% | [5] 95.6% | [6] 103% | [7] 107% | [8] 97.5%

CC(C)(C)c1ccc(C(=O)Nc2sc3c(c2C(N)=O)CCC(O)C3)cc1 (stereo not drawn)
active: [4] 7.55% | [5] 5.17%
inactive: [1] 28.8% | [2] 58.5% | [3] 32.2% | [6] 26.3% | [7] 37.4% | [8] 11.7%

COc1ccc(NCc2cn(-c3ccc(C(=O)O)cc3)nc2-c2cc(C(F)(F)F)cc(C(F)(F)F)c2)cc1
inactive: [1] 76.6% | [2] 110% | [3] 101% | [4] 102% | [5] 90.9% | [6] 95.2% | [7] 104% | [8] 99.8%

CCN1CCN(Cc2cn(-c3ccc(S(N)(=O)=O)cc3)nn2)CC1
inactive: [1] 105% | [2] 130% | [3] 107% | [4] 106% | [5] 97.4% | [6] 103% | [7] 106% | [8] 104%

Cc1ccc(C2=NN(C)C(=O)C3(CCCC3)C2)cc1
inactive: [1] 102% | [2] 117% | [3] 107% | [4] 103% | [5] 89.8% | [6] 104% | [7] 110% | [8] 104%

C=CC(=O)N1CCC=C(c2cc3c(N[C@H](C)c4ccccc4)ncnc3[nH]2)C1
inactive: [1] 29.7% | [2] 89.8% | [3] 74.5% | [4] 91.7% | [5] 49.5% | [6] 71.8% | [7] 93.8% | [8] 90.5%

COc1cccc(N2CCN(c3ncnc4c3[nH]c3ccc(F)cc34)C[C@H]2C)c1
inactive: [1] 14.6% | [3] 19.4% | [4] 95.9% | [5] 37.2% | [6] 41.9% | [7] 96.8% | [8] 54.5%
active: [2] -3.9%

CCC(CC)N1C(=O)/C(=c2\sc3n(c2=O)NC2C(N=3)N(CC)C(=O)N2CC)c2ccccc21 (stereo not drawn)
active: [3] 9.51%
inactive: [1] 86.1% | [2] 102% | [4] 48.2% | [5] 35.8% | [6] 27.9% | [7] 65.9% | [8] 11.2%

N#Cc1c(NC(=O)c2cccc(C(F)(F)F)c2F)sc2c1CCC(=O)C2
active: [1] -3.25% | [2] -22.7% | [3] -30.5% | [4] 0.65% | [5] 2.17% | [6] -50.9% | [7] -29.6% | [8] -42.7%

CC1(COc2ccc3ncc(C#Cc4cncc(C(=O)Nc5cccc(C(F)(F)F)c5)c4)n3n2)COC1
inactive: [1] 78.9% | [2] 128% | [3] 89.2% | [4] 69% | [5] 62.8% | [6] 56.4% | [7] 86.9% | [8] 21.1%
